# Where two headings read alike, the source gives them in different places.
# Tests used:
# Set-up in all cases: species or system human, MV4-11 + K-562 + COLO205 + SK-N-BE2 + OVCAR-8
# CAMKK2 = settings: read-out: apparent Kd; compound concentrations:100 nM and 1000 nM (sheet 'Samples'); n = 1
# CHEK1 = settings: read-out: apparent Kd, n = 1
# EPHA4 = settings: read-out: apparent Kd; compound concentrations:100 nM and 1000 nM (sheet 'Samples'); n = 1
# EPHA5 = settings: read-out: apparent Kd, n = 1
# EPHB2 = settings: read-out: apparent Kd; compound concentrations:100 nM and 1000 nM (sheet 'Samples'); n = 1
# EPHB4 = settings: read-out: apparent Kd; compound concentrations:100 nM and 1000 nM (sheet 'Samples'); n = 1
# MAPK10 = settings: read-out: apparent Kd; compound concentrations:100 nM and 1000 nM (sheet 'Samples'); n = 1
# MAPK9 = settings: read-out: apparent Kd; compound concentrations:100 nM and 1000 nM (sheet 'Samples'); n = 1
# PIP4K2C = settings: read-out: apparent Kd, n = 1
# PRKACA = settings: read-out: apparent Kd, n = 1
# PRKACB = settings: read-out: apparent Kd, n = 1
# PRKAG2 = settings: read-out: apparent Kd; compound concentrations:100 nM and 1000 nM (sheet 'Samples'); n = 1
# TNK1 = settings: read-out: apparent Kd; compound concentrations:100 nM and 1000 nM (sheet 'Samples'); n = 1
# CDK16 = settings: read-out: apparent Kd; compound concentrations: 100 nM and 1000 nM (sheet 'Samples'), CATDS: 2.61766261640392E-2; n = 1
# CSNK1D = settings: read-out: apparent Kd, compound concentrations: 100 nM and 1000 nM (sheet 'Samples'), n = 1
# MARK3 = settings: read-out: apparent Kd, n = 1
# RPS6KA4 = settings: read-out: apparent Kd; compound concentrations: 100 nM and 1000 nM (sheet 'Samples'), CATDS: 8.4573730907670092E-3; n = 1
# STK4 = settings: read-out: apparent Kd, compound concentrations: 100 nM and 1000 nM (sheet 'Samples'), n = 1
# AURKA = settings: read-out: apparent Kd; compound concentrations:100 nM and 1000 nM (sheet 'Samples'); n = 1
# [1] = compound concentrations:100 nM and 1000 nM (sheet 'Samples')
smiles,measurement,setting,value
CS(=O)(=O)CCn1c(=O)c(Oc2ccc(F)cc2F)cc2cnc(NC3CCOCC3)nc21 [RO5027956-000],potency estimated from few doses,CAMKK2,1.27 µM
same,potency estimated from few doses,CHEK1; [1],1.5 µM
same,potency estimated from few doses,EPHA4,0.896 µM
same,potency estimated from few doses,EPHA5; [1],0.751 µM
same,potency estimated from few doses,EPHB2,0.72 µM
same,potency estimated from few doses,EPHB4,0.519 µM
same,potency estimated from few doses,MAPK10,0.127 µM
same,potency estimated from few doses,MAPK9,0.494 µM
same,potency estimated from few doses,PIP4K2C; [1],0.462 µM
same,potency estimated from few doses,PRKACA; [1],2.09 µM
same,potency estimated from few doses,PRKACB; [1],0.977 µM
same,potency estimated from few doses,PRKAG2,0.497 µM
same,potency estimated from few doses,TNK1,0.487 µM
O=C(O)C(F)(F)F.O=C(O)C(F)(F)F.O=c1[nH]ccc2nc(N[C@@H]3CCCNC3)nc(Nc3ccc(S(=O)(=O)N4CCOCC4)cc3)c12.O=c1[nH]ccc2nc(N[C@@H]3CCCNC3)nc(Nc3ccc(S(=O)(=O)N4CCOCC4)cc3)c12 [GSK2177277A],potency estimated from few doses,CDK16,0.032 µM
same,potency estimated from few doses,"CHEK1; compound concentrations: 100 nM and 1000 nM (sheet 'Samples'), CATDS: 1.19973934343878E-2",0.166 µM
same,potency estimated from few doses,CSNK1D; CATDS: 1.4345830153399601E-2,0.107 µM
same,potency estimated from few doses,"EPHA5; compound concentrations: 100 nM and 1000 nM (sheet 'Samples'), CATDS: 6.3188743096270596E-3",1.69 µM
same,potency estimated from few doses,"MARK3; compound concentrations: 100 nM and 1000 nM (sheet 'Samples'), CATDS: 1.6672626063874801E-2",0.0764 µM
same,potency estimated from few doses,"PIP4K2C; compound concentrations: 100 nM and 1000 nM (sheet 'Samples'), CATDS: 6.0874593504341903E-3",2.14 µM
same,potency estimated from few doses,RPS6KA4,0.47 µM
same,potency estimated from few doses,STK4; CATDS: 4.9368785940317003E-2,0.0117 µM
CCn1c(-c2nonc2N)nc2c(C#CC(C)(C)O)nc(O[C@@H](CN)c3ccccc3)cc21.O=C(O)C(F)(F)F [GSK1007102B],potency estimated from few doses,MARK3; [1],0.163 µM
same,potency estimated from few doses,PRKACA; [1],0.0375 µM
same,potency estimated from few doses,PRKACB; [1],0.0411 µM
same,potency estimated from few doses,PRKAG2,0.121 µM
FC(F)(F)c1ccc(-c2ncn(CCCN3CCOCC3)c2-c2ccncc2)cc1 [SB-217780],potency estimated from few doses,STK4; CATDS: 0.215555066939567,1.54 µM
NCC(NC(=O)c1cc(-c2cn[nH]c2)c(-c2ccnc3[nH]ccc23)s1)c1ccccc1.NCC(NC(=O)c1cc(-c2cn[nH]c2)c(-c2ccnc3[nH]ccc23)s1)c1ccccc1.O=C(O)C(F)(F)F.O=C(O)C(F)(F)F (stereo not shown) [GSK1325775A],potency estimated from few doses,CSNK1D; CATDS: 2.89439417277669E-2,2.45 µM
same,potency estimated from few doses,"PRKACA; compound concentrations: 100 nM and 1000 nM (sheet 'Samples'), CATDS: 4.90722253933666E-2",0.503 µM
same,potency estimated from few doses,"PRKACB; compound concentrations: 100 nM and 1000 nM (sheet 'Samples'), CATDS: 4.09510310832654E-2",0.782 µM
CN(C)CCNC(=O)Nc1ccc(N(C)c2ccnc(Nc3ccc(CS(C)(=O)=O)cc3)n2)cc1.Cl [GW830900A],potency estimated from few doses,AURKA,0.893 µM
same,potency estimated from few doses,PIP4K2C; [1],1.84 µM

# From paper PMC11062922 (Nature Chemical Biology, 2023)
